# From the supplement of paper PMC3545927
# Some of the results follow. The hit rate among all sequences tested is not known here.
# Biological target: furin, P09958
# Assay: furin cleavage Z-score vs untreated control; higher = more cleavage, active = 3.5 or more, inactive = 1 or less, 8 variable residues between constant flanks
# Outline: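 Reactions of 0.01 ml ran for 7.5, 15 or 30 min in 50 mM HEPES pH 7.5 with CaCl2 and NaCl, at 1:10 enzyme:substrate. In them, purified furin acted on bead-held 8-mer peptides fused to a cDNA oligonucleotide. The cleavage Z-score was obtained by lowess-adjusting log sequencing counts of released DNA against furin-free reactions and scaling by median absolute deviation.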
# Sequence of furin, P09958 (P09958 whole entry): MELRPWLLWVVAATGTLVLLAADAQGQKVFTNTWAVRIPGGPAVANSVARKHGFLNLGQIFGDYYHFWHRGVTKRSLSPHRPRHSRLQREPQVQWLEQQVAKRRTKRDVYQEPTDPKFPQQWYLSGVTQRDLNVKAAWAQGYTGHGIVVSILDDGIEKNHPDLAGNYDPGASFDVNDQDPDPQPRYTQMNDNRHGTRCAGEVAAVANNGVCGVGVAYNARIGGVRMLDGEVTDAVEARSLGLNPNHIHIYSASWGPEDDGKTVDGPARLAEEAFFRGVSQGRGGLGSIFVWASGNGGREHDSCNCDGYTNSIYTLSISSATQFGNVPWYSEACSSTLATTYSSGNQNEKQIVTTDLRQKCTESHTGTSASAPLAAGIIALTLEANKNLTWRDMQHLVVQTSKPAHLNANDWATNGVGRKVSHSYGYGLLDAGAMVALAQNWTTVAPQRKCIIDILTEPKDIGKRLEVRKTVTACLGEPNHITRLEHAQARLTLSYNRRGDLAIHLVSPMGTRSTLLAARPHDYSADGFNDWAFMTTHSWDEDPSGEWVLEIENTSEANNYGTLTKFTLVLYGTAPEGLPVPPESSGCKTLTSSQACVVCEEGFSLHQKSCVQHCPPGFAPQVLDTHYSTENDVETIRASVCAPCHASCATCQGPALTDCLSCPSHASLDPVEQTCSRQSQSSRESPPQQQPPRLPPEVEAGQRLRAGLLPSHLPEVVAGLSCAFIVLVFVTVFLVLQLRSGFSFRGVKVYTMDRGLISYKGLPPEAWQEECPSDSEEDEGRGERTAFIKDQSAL
Sequence,furin cleavage Z-score (7.5 min),furin cleavage Z-score (15 min),furin cleavage Z-score (30 min)
CAVVCCSMSCAGNASASA [HC2100],-1.04 (inactive),-1.97 (inactive),-0.294 (inactive)
CAKSPRRTRSAGNASASA [FS-1351],5.21 (active),4.36 (active),2.84
CANDARRTRSAGNASASA [FS-693],6.7 (active),7.77 (active),7.39 (active)
CAESTTPCSGAGNASASA [HC1977],-0.591 (inactive),0.488 (inactive),-0.368 (inactive)
CAGTTDRSGAAGNASASA [HC419],1,2.15,-0.141 (inactive)
CALPYIEQGMAGNASASA [HC1018],-0.393 (inactive),-0.653 (inactive),2.95
CALRSRSGRSAGNASASA [FS-57],4.75 (active),5.58 (active),4.32 (active)
CALRLRKGRSAGNASASA [FS-613],2.52,2.83,0.738 (inactive)
CAEQGRQGRSAGNASASA [FS-416],-1.07 (inactive),-0.0349 (inactive),0.708 (inactive)
CAQDPRSGRSAGNASASA [FS-846],0.797 (inactive),-0.812 (inactive),-0.37 (inactive)
CAQRERSGRSAGNASASA [FS-1057],4.28 (active),6.49 (active),6.16 (active)
CAQQHRQGRSAGNASASA [FS-1391],6.09 (active),6.71 (active),6.63 (active)
CALRSRWGRSAGNASASA [FS-1370],6.03 (active),5.71 (active),6.06 (active)
CATNSRGENCAGNASASA [HC1504],0.0549 (inactive),0.267 (inactive),0.425 (inactive)
CATTPCSGSAAGNASASA [HC1923],0.77 (inactive),-1.08 (inactive),-0.465 (inactive)
CATGDFDSVIAGNASASA [HC883],-0.133 (inactive),-1.34 (inactive),-0.511 (inactive)
CAKRRLQKRSAGNASASA [FS-1638],11.7 (active),9.73 (active),9.24 (active)
CANLMRPKRSAGNASASA [FS-137],11.8 (active),11.3 (active),8.61 (active)
CAGSFRGKRSAGNASASA [FS-1206],11.1 (active),11.4 (active),8.01 (active)
CANRGIGKRSAGNASASA [FS-65],7.18 (active),8.2 (active),7.79 (active)
CAGSFRSLRSAGNASASA [FS-433],-0.832 (inactive),-0.397 (inactive),-0.333 (inactive)
CACQRGYKGVAGNASASA [HC1166],-1.45 (inactive),-3.75 (inactive),-2.51 (inactive)

Sequence,furin cleavage Z-score (7.5 min),furin cleavage Z-score (15 min),furin cleavage Z-score (30 min)
CAEWEVPCHRAGNASASA [HC2448],1.07,2.14,0.904 (inactive)
CAIGSVGLGKAGNASASA [HC1080],1.13,0.942 (inactive),-0.856 (inactive)
CAETPCSGSWAGNASASA [HC1832],-0.56 (inactive),-0.454 (inactive),-0.69 (inactive)
CAGINAVAYYAGNASASA [HC866],-0.468 (inactive),-1.09 (inactive),-1.09 (inactive)
CARSRKEVELAGNASASA [FS-2089],0.0687 (inactive),0.38 (inactive),-1.75 (inactive)
CADELRGKRSAGNASASA [FS-754],-0.105 (inactive),0.269 (inactive),-1.01 (inactive)
CALKRRGKRSAGNASASA [FS-350],12.2 (active),12.5 (active),8.44 (active)
CACGGRGKRSAGNASASA [FS-14],8.41 (active),9.33 (active),7.54 (active)
CALKPRPKRSAGNASASA [FS-609],10.8 (active),12.3 (active),9.88 (active)
CALRKYPKRSAGNASASA [FS-358],0.0194 (inactive),0.839 (inactive),1.49
CARKRAQKRSAGNASASA [FS-1064],8.12 (active),9.12 (active),7.74 (active)
CAEVPCHRDSAGNASASA [HC2391],0.533 (inactive),1.52,1.63
CAFVSLLAPGAGNASASA [HC360],-0.325 (inactive),-1.4 (inactive),-1.08 (inactive)
CAEVPCHDPSAGNASASA [HC2371],0.427 (inactive),1.64,0.537 (inactive)
CAEVPCHRYSAGNASASA [HC2389],0.533 (inactive),1.28,1.5
CADLMEECSQAGNASASA [HC1805],-0.946 (inactive),-0.224 (inactive),-0.925 (inactive)
CALKRMQKRSAGNASASA [FS-610],12.7 (active),13.3 (active),10.5 (active)
CAEAMTRYSAAGNASASA [HC1541],-0.217 (inactive),0.448 (inactive),-0.963 (inactive)
CAHLVRQKRAAGNASASA [FS-1008],10.3 (active),10.1 (active),7.65 (active)
CAEALRQKRAAGNASASA [FS-227],6.68 (active),7.12 (active),5.04 (active)
CATTPCSGPWAGNASASA [HC1919],-0.176 (inactive),1.46,0.343 (inactive)
